PubChem BioAssay (NCATS)
Inconclusive results are not listed. A call without a number means that no potency is given here. The source made the active and inactive calls. Calls come from the whole dose curve; as a rule, active = well fitted inhibition curve with a large enough effect in the repeat runs; inconclusive = weak or mixed curves; inactive = flat fitted curve, though single readings scatter. Where a SMILES comes first, the peptide text is derived from it. The star is where a group is joined. PhAc = O=C(Cc1ccccc1)*

Target: Cytochrome P450 2D6 (Homo sapiens) (UniProt P10635)
Assay: Cytochrome P450 family 2 subfamily D member 6 (CYP2D6) small molecule antagonists: luciferase biochemical (cell-free) qHTS assay (AID 1645840); note: nearly all actives have a fitted effect of over 55% in size
Details: P450-Glo CYP2D6 enzyme, luciferin luminescence, 1 h; series mostly up to 57.4 µM
Method: National Center for Advancing Translational Sciences [NCATS] Assay Overview: Cytochrome P450 (CYP) enzymes are membrane-bound hemeproteins that play a key role in metabolism of drugs and xenobiotics. Assaying the effect of chemicals on CYP isozymes is useful to minimize the adverse drug reactions and toxicities in drug development process. Chemical compounds were tested for their effect on CYP enzyme activities by using P450-Glo (TM) screening systems (Promega Corporation, Madison, WI). These systems provide a luminescent method containing proluciferin substrates and are converted to luciferin products by CYP isozymes. The luciferin products formed are detected with a luciferin detection reagent, and the amount of light produced is proportional to CYP activity. P450-Glo (TM) CYP2D6 screening system (Catalog. No. V9890) was used to detect the compounds that interfere in CYP2D6 activity.
Assay Protocol Summary: Two ul of enzyme-substrate mix was dispensed into medium binding white/solid 1536-well plates (Greiner Bio-One North America Inc., Monroe, NC) using a Flying Reagent Dispenser (FRD, Aurora Discovery, San Diego, CA). […] The assay plates were incubated at room temperature for 10 min. Then 2 ul of NADPH regeneration solution was added to each well of the assay plates using an FRD and incubated at room temperature for 1 h. The reaction was stopped by adding 4 ul of detection reagent using an FRD and after 20 min incubation at room temperature, the luminescence signal was measured using a ViewLux plate reader (Perkin Elmer, Shelton, CT). Data were expressed as relative luminescence units.
Potency is the fitted concentration of half-maximal effect.

Chain of Cytochrome P450 2D6 (Homo sapiens) (P10635 whole entry, looked up): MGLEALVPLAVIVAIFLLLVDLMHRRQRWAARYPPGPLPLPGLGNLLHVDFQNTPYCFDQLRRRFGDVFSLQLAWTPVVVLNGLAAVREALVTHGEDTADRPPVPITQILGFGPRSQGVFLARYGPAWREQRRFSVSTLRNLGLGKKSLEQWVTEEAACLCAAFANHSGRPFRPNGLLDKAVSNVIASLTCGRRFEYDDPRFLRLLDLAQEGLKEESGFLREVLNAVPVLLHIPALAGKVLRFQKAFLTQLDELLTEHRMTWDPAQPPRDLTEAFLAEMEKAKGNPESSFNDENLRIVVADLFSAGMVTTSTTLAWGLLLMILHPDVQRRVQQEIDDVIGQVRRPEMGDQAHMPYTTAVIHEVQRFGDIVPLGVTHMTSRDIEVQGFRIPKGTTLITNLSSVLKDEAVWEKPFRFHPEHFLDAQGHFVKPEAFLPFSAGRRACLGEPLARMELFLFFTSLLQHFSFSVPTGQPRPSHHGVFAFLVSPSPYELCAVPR

SMILES | Potency
C[C@@H](NC(=O)c1cc(C(=O)N[C@@H](Cc2ccccc2)[C@H](O)CNC2CC2)cc(N(C)S(C)(=O)=O)c1)c1ccccc1 | 4.77 µM (active)
Nc1c(-c2ccccc2)nc(Cl)c2c(O)n[nH]c(=O)c12 | inactive
CCOC(=O)CNC(=O)[C@@H]1CCCN1C(=O)Cc1ccccc1 (PhAc-Pro-Gly-OEt) | inactive
Cc1c(C)c(NCC(=O)N(C)C2CCN(Cc3ccc(C(N)=O)cc3)CC2)c(C)c(C)c1N | 21.3 µM (active)
CC(C)c1c(NC(=O)Nc2ccc(Cl)cc2)c(=O)n(-c2ccccc2)n1C | 12 µM (active)
O=C(O)Cn1nnc(-c2ccc(CN(CCCCOc3ccc(CN4CCCC4)cc3)CCc3ccccc3)cc2)n1 | 12 µM (active)
CN1CCN(c2nc(-c3ccc(C(=O)NC4(C(=O)NCC#N)CCCCC4)cc3)cs2)CC1 | inactive
CN(C)c1ccc(C2O[C@@H](c3ccccc3)C[C@H](c3ccccc3)O2)cc1 (stereo not given in full) | inactive
COc1ccc(Oc2c(Cl)cnn(C3c4ccccc4-c4ccccc43)c2=O)cc1 | inactive
O=C(NC1CCN(CC(F)(F)F)CC1)c1ccc(-c2cccc(F)c2)nc1 | inactive
Cc1ccccc1-n1nc(-c2c(-c3ccc(F)cc3)nn3c2NC[C@@H](CO)C3)ccc1=O | inactive
Cc1occc1C(=O)n1ccnc1 | inactive
C[C@@H](c1ccccc1)N(C(N)=NC#N)c1cccc2ncccc12 | inactive
CC1(C)[C@H]2C[C@H](C/C=C\CCCC(=O)O)[C@@H](NC(=O)c3csc4ccc(O)cc34)[C@@H]1C2 | inactive
Cc1nnc(-c2ccc3occ(-c4ccc(S(C)=O)cc4)c3c2)o1 (stereo not given) | inactive
CC1(C)CC(NC(=O)C(=O)Nc2ccc(Cl)cc2)CC(C)(C)N1 | inactive
O=C(Nc1ccc(N2CCC(C(=O)N3CCOCC3)CC2)cc1)c1cnc(Oc2ccccc2)nc1 | inactive
O=C(c1ccc(Cl)c([N+](=O)[O-])c1)N1CCN(c2ccccc2F)CC1 | inactive
Cc1ccc(Cl)cc1N(CC(=O)Nc1c(F)cccc1F)S(C)(=O)=O | inactive
COc1ccc(-n2c(SCC#N)nc3sc4c(c3c2=O)CCCC4)cc1 | inactive

SMILES | Potency
CCC(C)C(N)C(=O)NCCN1CCOCC1 (stereo not given) | inactive
CCCSc1nc(NC2CC2c2ccc(F)c(F)c2)c2nnn(C3CC(OCCO)C(O)C3O)c2n1 (stereo not given) | 21.3 µM (active)
Cc1onc(-c2c(Cl)cccc2Cl)c1CC(=O)NCc1ccc(OCC(F)(F)F)nc1 | 19 µM (active)
COc1ccccc1N1CCN(CCCCNC(=O)c2ccc(-c3cscn3)cc2)CC1 | 6.01 µM (active)
Cc1cn(C[C@H](N)C(=O)O)c(=O)n(Cc2ccsc2C(=O)O)c1=O | inactive
NC[C@H]1CCC[C@@H](CNC(=O)[C@@H](Cc2c[nH]c3ccccc23)NC(=O)N2CCC3(C=Cc4ccccc43)CC2)C1 | 10.5 µM (active)
Cc1ccccc1NC(=O)Nc1ccc(CN2C(=O)N([C@@H](CC(C)C)C(=O)N[C@@H](CC(=O)O)c3ccccc3)C(=O)C2(C)C)cc1 | inactive
Nc1ncnc2c1ncn2[C@H]1O[C@@H](C(=O)N2CCN(CC(=O)Nc3cccc4c3CNC4=O)CC2)[C@H](O)[C@@H]1O | inactive
CNC(C)C(=O)NC(C(=O)N1CCCC1C(=O)Nc1cccc2ncccc12)C(C)C (stereo not given) | inactive
CC(C)[C@@](O)(c1ccc2cc(OC(F)F)c(OC(F)F)cc2c1)c1cn[nH]n1 | 1.69 µM (active)
CCOc1ccc(-c2nn3ncccc3c2-c2ccc(S(C)(=O)=O)cc2)cc1 | 1.07 µM (active)
COc1ccc(C(=O)NCc2cc(C(C)C)no2)cc1OC1CCN(C)CC1 | inactive
CC1(C)CC=C(C#Cc2ccccc2)c2cc(/C=C/c3ccc(C(=O)O)cc3)ccc21 | inactive
COc1ccc(-n2[nH]c3c(cnc4ccccc43)c2=O)cc1 | inactive
COc1ccnc2[nH]cc(C(=O)C(=O)N3CCN(C(=O)c4ccccc4)CC3C)c12 (stereo not given) | 3.01 µM (active)
COc1cccc(OC)c1-c1ccc(C[C@H](NC(=O)c2c(Cl)cccc2Cl)C(=O)O)cc1 | inactive
COc1ccc(CC(=O)NCc2ccccc2-c2ccccc2C(=O)NCCc2cccnc2)cc1 | 10.7 µM (active)
CC1(C)Oc2ncnc(N)c2N=C1c1ccc(C2CCC(CC(=O)O)CC2)cc1 (stereo not given) | inactive
Cc1c(F)cc(C(=O)NC2CC2)cc1-c1ccc(C(=O)NCC(C)(C)C)cn1 | inactive
CC(C(=O)Nc1cc(C#N)ccc1CCCC(=O)O)c1ccc(F)c2ccccc12 (stereo not given) | inactive
